# In ChEMBL document CHEMBL3988442, “University of Dundee, Small-Polar-MMV Screening Library” (2021):
# Screen size: about 48,000 compounds; about 13,000 (27%) showed an effect of 50% or more. The list shows a part of the results.
# Tested on: Wolbachia pipientis
# Assay: Anti-Wolbachia Cell-Based Screen
# Format: functional
# Set-up: scale not given: in the data most compounds retested in dose-response had high values
# Settings: 5 µM
row,Compound,Percent Effect [%]
1,Cc1nn(C)cc1CN(C)c1nccc(-c2cn(C)nc2C)n1,-19.87
2,Cn1nc(C2CCCN(C(=O)Cc3ccsc3)C2)c2nccnc21 (configuration not stated),-16.9
3,COCCN1CCC2(CC1)CC(COC)N(c1ncccn1)C2.O=C(O)C(F)(F)F.O=C(O)C(F)(F)F (configuration not stated),-10.3
4,O=C(NCCCc1nnc2ccccn12)c1ccccc1C1CCNC1 (configuration not stated),3.583
5,CN1CCN(Cc2c(Cl)ccc(O)c2Cl)CC1C(=O)O (configuration not stated),96.73
6,O=C(NCc1ccncc1)N1CCSCC1c1ccc(Cl)cc1 (configuration not stated),-11.62
7,N#Cc1ccc(N2CCCN(CCCn3cncn3)CC2)cc1,-1.933
8,Cc1c(NCc2ccccc2C#N)cccc1S(=O)(=O)NC1CC1,7.829
9,O=C(O)c1cccc(CN2CCCC(c3ccn[nH]3)C2)c1 (configuration not stated),109.3
10,O=C(c1ccc(C2CCCO2)s1)N1CCN(c2ccccc2F)CC1 (configuration not stated),2.107
11,c1ccc(Cc2noc(-c3ccc(NCC4COCCO4)nc3)n2)cc1 (configuration not stated),114.1
12,Cc1cccc(-n2c(C)cc(C(=O)N3CCn4c(C)nnc4C3)c2C)c1,1.537
13,Cc1ncc(CNc2cnccc2CO)s1,7.83
14,CC(C)C(=O)N1CCN(C(=O)CCc2nnc(-c3ccccc3)o2)CC1,-5.371
15,CCCn1ncc(C(=O)N(CCOC)Cc2c(C)nn(CC)c2C)c1C,-10.36
16,CNC(=O)[C@@H](c1ccccc1OC)N1CCC[C@H]1C(=O)N1CC[C@@H](O)C1.Cl,4.858
17,Cl.Cl.O=C(NC[C@H]1OC[C@@H](NC2CCNCC2)[C@@H]1O)C1CCCC1,-10.79
18,Cc1cnn(C2CCCN(C(=O)c3ccc(Cn4ccnc4)cc3)C2)c1 (configuration not stated),106.9
19,N#Cc1cn(C2CC2)c(=O)n(CC(O)c2ccc(OC(F)F)cc2)c1=O (configuration not stated),-10.28
20,CCOCCC(=O)NCC1CCCO1 (configuration not stated),5.918
21,Cc1nc(COC[C@H]2CC[C@H]3[C@H](CCN3c3ncccn3)O2)cs1.O=C(O)C(F)(F)F,-1.05
22,CCCc1nc(CN2CCN(CC(O)c3ccccc3)CC2)no1 (configuration not stated),-2.88
23,O=C(O)C(F)(F)F.O=C(c1ccccc1)N1CCO[C@@H]2CN(c3cnccn3)C[C@@H]2C1,-2.123

row,Compound,Percent Effect [%]
1,COc1cn(-c2ccccc2)nc1C(=O)NCCN1CCCC(C)C1 (configuration not stated),85.45
2,Cc1cc(C2CCCN2C(=O)NCc2c(C)cc(C)[nH]c2=O)on1 (configuration not stated),97.2
3,COc1ccc(-c2nc(CCNCc3ccncc3)co2)cc1,89.2
4,CN(Cc1ccc(Cl)c(F)c1)C(=O)CCc1ccncc1,0.9629
5,CC(NCc1ccccc1Br)c1ccc2[nH]c(=O)[nH]c2c1 (configuration not stated),-2.776
6,COc1ncc(-c2cc(NCCN(C)C)nc3[nH]ccc23)c(OC)n1,-3.716
7,COC(=O)c1ccc(C(=O)NCc2nn(C)c3c2COCC3)cc1,116.6
8,COc1ccc(-n2ccc(C(=O)NCCN3CCCC(C)C3)n2)cc1 (configuration not stated),109.8
9,CC(C)n1nc(CN2CCCC2)c2c1CN(CC1CC1)CC2.O=C(O)C(F)(F)F.O=C(O)C(F)(F)F,114.1
10,Cc1noc(C(C)C)c1C(=O)NS(=O)(=O)c1cccnc1,-12.13
11,CN1CCC(N(C)CCC(=O)N2CCC(Cc3ccc(F)cc3)CC2)C1 (configuration not stated),-0.3221
12,CC1CN(C(=O)C2(c3cccc(F)c3)CCOCC2)CCO1 (configuration not stated),-11.59
13,COc1ccccc1CN1CC[C@H]2[C@@H](C1)[C@H](c1ccsc1)CN2C(C)=O,109
14,COCCNC(=O)[C@H]1CO[C@H]2CCN(Cc3cccs3)C[C@H]2C1,107.4
15,Cc1ccc(CNC2(Cc3cc(-c4ccc(F)cc4)on3)COC2)o1,-24.42
16,O=C(c1cc(F)ccc1F)C1CCN(C(=O)c2cccnc2O)CC1,-3.966
17,CC(C)N1CCC2(CC1)CC(c1cccnc1)C(=O)N2 (configuration not stated),-11.82
18,Cc1ccc(NS(=O)(=O)c2c[nH]c3ncccc23)nc1,17.74
19,Cc1ccc(CNc2cnn(CC(F)F)c2)cc1C,-20.79
20,Cc1nc(CCN(C)C(=O)CN2CCCCCC2)no1,5.465
21,COc1ccccc1[C@@H]1CN(CC(=O)N2CCCCC2)C[C@H]1C(=O)O,-14.69
22,Cc1noc(C)c1CN1Cc2cnn(C)c2C(COCC2CC2)C1.O=C(O)C(F)(F)F.O=C(O)C(F)(F)F (configuration not stated),-11.34
23,Cc1cc(N2CCN(C(=O)c3cc(Cl)c[nH]3)CC2)nc(C(C)C)n1,-12.01

row,Compound,Percent Effect [%]
1,COc1ccc(NC(C)C(=O)NCCc2cccs2)cc1F (configuration not stated),-5.142
2,O=C(NCCc1nnc2n1CCCCC2)N1CCC2(CCOC2)C1 (configuration not stated),10.36
3,Cc1nc(CCNC(=O)c2cc(C(C)C)nn2C)sc1C,143.4
4,CN(CC1CCN(c2ccccc2)C1)c1ccc(Cn2ccnc2)cn1 (configuration not stated),-14.61
5,CC(C)c1nc(CN2CCOCC2)cs1,0.6364
6,Cc1[nH]nc(CCC(=O)N2CCCC(OCc3cccnc3)C2)c1C (configuration not stated),1.428
7,CCC(CO)N(Cc1ccccn1)C(=O)c1ccc(F)c(F)c1 (configuration not stated),-4.122
8,Cc1ccoc1C(=O)N1CCOCC2(CCN(c3ncccn3)C2)C1.O=C(O)C(F)(F)F (configuration not stated),0.2458
9,O=C(CN1CCN(c2ncccn2)[C@@H]2CS(=O)(=O)C[C@@H]21)N1CCCCC1,-9.163
10,COC1CCN(C(=O)CC(C)(C)C)CC(=O)N(C)c2ccccc21 (configuration not stated),108.9
11,CCC(O)CN1CCN(C(=O)C2(c3ccc(C)c(OC)c3)CC2)CC1 (configuration not stated),-7.505
12,CC(=O)NCCNc1nc(C2CCCC2)nc2c1cnn2C,-24.98
13,Cc1nnc(NC(=O)CN2CCCC(Cn3cncn3)C2)s1 (configuration not stated),-2.603
14,O=C(NCCc1ccncc1)C1CCN(Cc2ccco2)CC1,7.688
15,Cc1cnc(C(=O)N2C[C@H](N3CCOCC3)[C@@H]3OCCC[C@@H]32)cn1,115.1
16,Cn1nccc1C(=O)N1CCOC(Cc2ccc(F)cc2)C1 (configuration not stated),-2.544
17,CCC(=O)N1CCC2(CC1)CC(NC(=O)N(C)C)c1cc(C)ccc12 (configuration not stated),98.52
18,O=C(NCc1nnc2n1CCCCC2)N(CC1CCOC1)C1CC1 (configuration not stated),99.15
19,COC[C@@]12CC[C@@H](N3CCOCC3)C[C@H]1CCN(c1ccc(Cl)cn1)C2,-5.579
20,Cc1nn(C)c(C)c1CC(=O)N1CCC(Nc2cccnn2)CC1,-9.502
21,CN(CCN1CCCCCC1)C(=O)c1c(O)cccc1O,-5.64
